Laboratory results reported in PubChem BioAssay (NCI).
Values joined by “and” are separate entries in the source; they are usually repeats but may differ in a detail not shown here. Equal values may be shown once. The panel holds about 79,000 compounds, 15% with a hit somewhere; the sample as a whole holds those more often. Cut-off read from the data, not from the text of the source: active = growth inhibition above about 70%; inactive = the rest.

Key:
[1] = NCI Yeast Anticancer Drug Screen. Data for the rad50 strain (AID 155);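 note: 0% = growth of vehicle-only cultures of the same strain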; conditions: S. cerevisiae rad50 strain growth inhibition; at 50.0 µM; stronger effect = higher value
How it was run: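 DNA repair mutant yeast, compound exposure, growth read-out; inhibition is taken relative to vehicle.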

[2] = NCI Yeast Anticancer Drug Screen. Data for the mec2-1 strain (AID 157); conditions: S. cerevisiae mec2-1 strain, at 50.0 µM, stronger effect = higher value
How it was run: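 Each compound was tested on mec2-1 yeast, a strain altered in DNA damage repair or cell cycle control. Growth inhibition is reported relative to vehicle.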

[3] = NCI Yeast Anticancer Drug Screen. Data for the sgs1 mgt1 strain (AID 161);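 note: 0% = growth of cultures given vehicle only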; conditions: S. cerevisiae sgs1 mgt1 strain, at 50.0 µM, stronger effect = higher value
How it was run: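 Read-out: growth inhibition vs vehicle controls. Cells: mutant yeast strain deficient in DNA damage repair.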

[4] = NCI Yeast Anticancer Drug Screen. Data for the cln2 rad14 strain (AID 165);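 note: 0% = growth equal to vehicle treated cultures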; conditions: S. cerevisiae cln2 rad14 strain, at 50.0 µM, stronger effect = higher value
How it was run: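 Test compounds were added to cln2 rad14 yeast cultures; inhibition of growth was then determined by comparison with vehicle treatment.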

[5] = NCI Yeast Anticancer Drug Screen. Data for the bub3 strain (AID 167); conditions: S. cerevisiae bub3 mutant strain, at 50.0 µM, stronger effect = higher value
How it was run: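 In this screen, a yeast mutant lacking normal mitotic checkpoint function is challenged with compound. Relative growth versus vehicle gives the inhibition value.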

[6] = NCI Yeast Anticancer Drug Screen. Data for the mlh1 rad18 strain (AID 175); conditions: S. cerevisiae mlh1 rad18 strain growth inhibition; at 50.0 µM; stronger effect = higher value
How it was run: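 Inhibition values reflect reduced growth of mutant yeast versus vehicle-treated controls following compound exposure; the mutations affect DNA damage repair.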

Measured: growth inhibition

Cc1cc(=O)[nH]c2ccccc12
inactive: [1] 26.6% and 14% | [2] -6.3% and -2.8% | [3] -7.8% and -30.9% | [4] 6.3% and 21.8% | [5] 7.05% and -10.1% | [6] 6.45% and 12.5%

CCOC(=O)C(c1ccccc1)c1cccc(C(C(=O)OCC)c2ccccc2)n1 (configuration not stated)
inactive: [1] 3.1% and 8.55% | [2] 0.2% and 0.1% | [3] -16.9% and -33.5% | [4] -3.05% and -41.7% | [5] 1.8% and -3.6% | [6] 17.6% and -13.7%

N#Cc1c(-c2ccccc2)cc(-c2ccccc2)n(C2OC(CO)C(O)C(O)C2O)c1=O (configuration not stated)
inactive: [1] -14.6% and -8.2% | [2] -2.85% and -9.1% | [3] 4.85% and -5.85% | [4] 1.2% and 12.4% | [5] 5.65% and 8.3% | [6] -7.95% and -10.8%

CC(CCC(=O)O)C1CCC2C3C(O)CC4CC(O)CCC4(C)C3CC(O)C12C (configuration not stated)
inactive: [1] 42.7% and 3.65% | [2] 46.2% and -12.6% | [3] 45.4% and -17.3% | [4] 47.6% and 0.9% | [5] 46.7% and -9.35% | [6] 35.9% and 14.2%

CCOC(=O)C(N)CS (configuration not stated)
inactive: [1] -1.35% and -31.1% | [2] -22.8% and -66.1% | [3] -2.5% and -6.05% | [4] -26.9% and 7.05% | [5] -28.3% and -30.7% | [6] 4.95% and -27.9%

CCCCc1c(C#N)c(=O)n2c(N)c(C(=O)OCC)cnc2c1SC
inactive: [1] -8.45% and 11.1% | [2] -3.4% and 14.9% | [3] 8.3% and -12.1% | [4] -7.6% and -34% | [5] 5.65% and -7.9% | [6] 9.15% and -5.05%

O=C(O)C1CCCCC1
inactive: [1] -5.9% and -10.2% | [2] -22.6% and -8.45% | [3] -13.7% and 22.7% | [4] 5.95% and -13.2% | [5] 2.15% and 2.55% | [6] 8.3% and 17.1%

CC(=O)Nc1ccc(-c2ccc(NC(C)=O)cc2)cc1
inactive: [1] -24.2% and -15.2% | [2] -41.9% and -24.6% | [3] -26.9% and -0.95% | [4] -182% and -42.9% | [5] -24.4% and -1.45% | [6] -10.1% and -21.2%

C1CN(CCN2CCOCC2)CCO1
inactive: [1] 0.9% and 7.9% | [2] 18.1% and 13% | [3] 9.35% and 13.6% | [4] -26.6% and -40.6% | [5] 10.6% and 28.9% | [6] 7.7% and 14%

CC(=O)Nc1cccc(N)c1
inactive: [1] 8.05% and 12.3% | [2] -12% and 6.65% | [3] 0.35% and -3.95% | [4] 5.4% and -40.4% | [5] 5.1% and 0.7% | [6] 9.6% and -1.3%

CC1=NN(c2ccc([N+](=O)[O-])cc2)C(=O)C1[N+](=O)[O-] (configuration not stated) (tested in a mixture with another compound)
inactive: [1] 20.1% and 26.6% | [2] 1.95% and 2.9% | [3] 12.3% and 34.4% | [4] 14.8% and 13.1% | [5] -1.75% and -1.25% | [6] 3.35% and 12.8%

O=C(O)CCC(C(=O)O)N1C(=O)c2ccccc2C1=O (configuration not stated)
inactive: [1] 9.3% and -0.9% | [2] -0.3% and -41.5% | [3] 0.3% and -24.4% | [4] -30.1% and -10.7% | [5] 3.75% and -48.2% | [6] 8.6% and -0.75%

O=C1NC(=S)S/C1=C/c1ccnc2ccccc12
inactive: [1] 18.2% and 6.7% | [2] 14.8% and 9.3% | [3] 19.4% and -3.1% | [4] 20.9% and -32.1% | [5] 5.45% and -8.75% | [6] 1.25% and -11.6%

CC(=O)NC(Cc1ccccc1)C(=O)O (configuration not stated)
inactive: [1] 11.1% and -7.55% | [2] -3% and -7.6% | [3] 15.7% and 4.25% | [4] 6.3% and -52.9% | [5] 6.25% and -14.1% | [6] -18.3% and -27.1%

CC(=O)Nc1cccc2c1C(=O)OC2=O
inactive: [1] 8.65% and 1.9% | [2] -3.9% and -0.15% | [3] 5.05% and -16.7% | [4] -6.3% and -20.6% | [5] -1.9% and -0.8% | [6] -8.1% and -4.7%

CC(C)CC(CC(C)C)=NNc1ccc([N+](=O)[O-])cc1[N+](=O)[O-]
inactive: [1] -12.9% and -0.9% | [2] 6.5% and -18.6% | [3] -10% and -6.9% | [4] -33.3% and 19.9% | [5] 12.3% and -10.9% | [6] -13.9% and 19.4%

Cc1ccc(N(O)C(C)(C)C)cc1
inactive: [1] -16.4% and -2.35% | [2] -17.9% and 7.6% | [3] -4.3% and 3.05% | [4] -3.85% and -1.2% | [5] -23.9% and 13.8% | [6] 9.15% and -11.9%

O=C(O)C(Cc1ccccc1)Cc1ccccc1
inactive: [1] -11.6% and 20.8% | [2] 4.6% and 3.1% | [3] -14.4% and 9.8% | [4] -40.1% and 29.2% | [5] -22.9% and 43.5% | [6] 3.75% and 35.2%

C1=NCCCN1
inactive: [1] 19.4% and 21.4% | [2] -7.95% and -23.4% | [3] 13.3% and 20.6% | [4] 9.4% and 6.35% | [5] 18.2% and 3% | [6] 22.2% and 18.6%

O=C(Oc1ccc(Cl)cc1Cl)Oc1ccc(Cl)cc1Cl
inactive: [1] -16.8% and -3.1% | [2] 11.6% and 10% | [3] -0.9% and -13.1% | [4] -13.1% and -15.7% | [5] 14.2% and 14.9% | [6] -14.5% and 20.6%

OCCN1CCNCC1
inactive: [1] 4.4% and -9.55% | [2] -0.5% and -14.3% | [3] 4.95% and -17.8% | [4] 8.3% and -15.8% | [5] -23.5% and 13.4% | [6] 1.75% and -19.2%

N#CC(C#N)=CN1CCOCC1
inactive: [1] -0.6% and 8.35% | [2] -24.1% and 8.95% | [3] 1.75% and -7.75% | [4] -22.5% and 10.4% | [5] -0.6% and -0.55% | [6] 4.1% and -12.9%
